FAS TE block = inhibitors of human fatty acid synthase thioesterase domain; inhibition, % at 15 µM; recombinant FAS-TE, OMFH fluorogenic substrate, fluorescence endpoint; 0.67% of 360,000 active; P49327;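 active = compounds whose normalised, plate-corrected inhibition of enzyme fluorescence in the single-dose primary screen is 50% or more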;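 note: 0% = DMSO with enzyme and 100% = substrate without enzyme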
Target sequence (P49327 whole entry, looked up, the tested form may be a part): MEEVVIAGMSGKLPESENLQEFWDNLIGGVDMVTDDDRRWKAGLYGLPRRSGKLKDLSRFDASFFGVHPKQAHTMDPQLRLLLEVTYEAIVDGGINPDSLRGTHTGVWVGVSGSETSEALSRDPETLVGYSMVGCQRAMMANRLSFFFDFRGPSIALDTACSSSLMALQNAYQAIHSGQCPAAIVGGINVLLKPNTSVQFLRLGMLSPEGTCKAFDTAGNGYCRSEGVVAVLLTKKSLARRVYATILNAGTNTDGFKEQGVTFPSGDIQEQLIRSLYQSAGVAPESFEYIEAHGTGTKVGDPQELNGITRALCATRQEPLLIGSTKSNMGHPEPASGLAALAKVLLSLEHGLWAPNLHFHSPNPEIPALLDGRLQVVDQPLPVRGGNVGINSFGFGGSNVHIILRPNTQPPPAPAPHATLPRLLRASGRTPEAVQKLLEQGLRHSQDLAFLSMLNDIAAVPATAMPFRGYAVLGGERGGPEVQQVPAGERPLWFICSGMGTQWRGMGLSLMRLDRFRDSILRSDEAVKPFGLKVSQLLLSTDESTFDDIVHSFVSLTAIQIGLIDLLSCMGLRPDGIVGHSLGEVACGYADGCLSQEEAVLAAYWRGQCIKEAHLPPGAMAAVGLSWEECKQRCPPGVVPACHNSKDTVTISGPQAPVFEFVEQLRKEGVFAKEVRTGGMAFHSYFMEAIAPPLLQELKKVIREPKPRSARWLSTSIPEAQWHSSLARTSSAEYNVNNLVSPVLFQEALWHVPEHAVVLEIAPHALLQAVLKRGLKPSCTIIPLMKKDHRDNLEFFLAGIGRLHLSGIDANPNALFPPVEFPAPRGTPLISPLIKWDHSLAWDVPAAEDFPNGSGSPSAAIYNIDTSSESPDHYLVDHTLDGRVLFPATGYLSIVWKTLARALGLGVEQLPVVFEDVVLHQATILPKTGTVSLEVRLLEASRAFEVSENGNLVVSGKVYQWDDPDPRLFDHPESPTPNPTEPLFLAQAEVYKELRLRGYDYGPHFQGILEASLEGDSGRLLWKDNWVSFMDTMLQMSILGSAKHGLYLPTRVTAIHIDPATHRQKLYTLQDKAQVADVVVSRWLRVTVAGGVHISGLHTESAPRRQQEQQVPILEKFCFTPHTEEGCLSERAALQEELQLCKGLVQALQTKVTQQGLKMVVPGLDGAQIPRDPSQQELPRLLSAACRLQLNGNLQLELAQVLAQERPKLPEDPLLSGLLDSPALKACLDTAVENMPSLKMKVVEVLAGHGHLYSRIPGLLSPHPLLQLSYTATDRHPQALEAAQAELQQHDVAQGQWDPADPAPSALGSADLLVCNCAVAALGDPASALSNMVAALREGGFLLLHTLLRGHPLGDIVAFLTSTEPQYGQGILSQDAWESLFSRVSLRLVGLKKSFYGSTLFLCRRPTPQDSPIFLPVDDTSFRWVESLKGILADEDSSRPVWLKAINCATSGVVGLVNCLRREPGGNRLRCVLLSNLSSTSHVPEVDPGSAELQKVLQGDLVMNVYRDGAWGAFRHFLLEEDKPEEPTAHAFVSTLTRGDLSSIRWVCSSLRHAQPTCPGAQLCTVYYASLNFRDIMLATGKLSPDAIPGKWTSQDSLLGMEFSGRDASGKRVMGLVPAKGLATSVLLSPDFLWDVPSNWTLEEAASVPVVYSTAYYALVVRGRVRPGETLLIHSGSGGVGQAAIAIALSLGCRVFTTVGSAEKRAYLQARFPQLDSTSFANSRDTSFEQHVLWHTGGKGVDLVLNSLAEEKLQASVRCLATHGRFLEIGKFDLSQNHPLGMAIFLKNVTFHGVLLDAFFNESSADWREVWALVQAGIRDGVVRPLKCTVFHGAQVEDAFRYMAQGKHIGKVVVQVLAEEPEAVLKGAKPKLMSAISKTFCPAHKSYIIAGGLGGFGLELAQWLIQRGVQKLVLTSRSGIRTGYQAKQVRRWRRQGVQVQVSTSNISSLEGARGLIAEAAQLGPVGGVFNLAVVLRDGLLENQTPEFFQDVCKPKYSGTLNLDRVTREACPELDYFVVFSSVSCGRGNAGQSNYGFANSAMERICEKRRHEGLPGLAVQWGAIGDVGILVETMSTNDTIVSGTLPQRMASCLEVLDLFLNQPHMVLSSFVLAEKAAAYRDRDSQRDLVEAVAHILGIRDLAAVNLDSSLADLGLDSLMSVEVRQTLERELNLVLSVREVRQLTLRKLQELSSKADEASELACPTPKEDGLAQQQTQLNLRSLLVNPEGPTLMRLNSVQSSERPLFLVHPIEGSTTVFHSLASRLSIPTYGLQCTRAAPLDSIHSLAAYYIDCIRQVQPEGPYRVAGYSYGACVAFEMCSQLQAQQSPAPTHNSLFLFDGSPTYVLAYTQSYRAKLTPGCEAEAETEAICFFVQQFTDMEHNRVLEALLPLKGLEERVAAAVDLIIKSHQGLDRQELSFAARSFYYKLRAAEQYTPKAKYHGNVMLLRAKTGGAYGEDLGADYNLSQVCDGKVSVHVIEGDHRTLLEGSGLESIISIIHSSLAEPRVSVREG
NadD inh = blocks S. aureus nicotinate mononucleotide adenylyltransferase; purified NadD enzyme, colorimetric absorbance read-out; inhibition, % at 20 µM; 0.78% of 360,000 active; AID 602399; in the data active = inhibition above about 26%
NR3A LBD binder = NR3A (human) ligand-binding domain modulation. NR3A LBD differential scanning fluorimetry, Tm shift; 0% = protein alone, 100% = glycine-bound protein. Tm shift relative to glycine control, % at 25 µM. 2.5% of 340,000 active. AID 1259313;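 active = melting temperature shift of at least 10% of the positive control shift, at one fixed dose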
rCAG binder = r(CAG) repeat RNA binding; TO-PRO-1 dye displacement fluorescence; inhibition, % at 3 µM; 1.3% of 370,000 active; AID 651821;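 active = inhibition above the plate cutoff, the mean of all test compounds on that plate plus 3 SD, cut at about 35% in these data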;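 note: 0% = DMSO alone and 100% = 100 µM mitoxantrone as full dye displacement; higher means more dye released from RNA so lower well fluorescence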
NadD conf = NadD (S. aureus) inhibition, single concentration confirmation; shares compounds with NadD inh; purified S. aureus NadD, colorimetric enzyme assay; inhibition, % at 20 µM; 13% of 2,000 active; AID 624309; in the data active = inhibition mostly above about 42%, no sharp cut-off; inactive = mostly below about 42%
An asterisk follows results filed as active; . = no result shown. Only some compounds are listed: those with a hit (about 4.3% of all), similar ones and a draw of the others.

SMILES | FAS TE block | NadD inh | NR3A LBD binder | rCAG binder | NadD conf
Cc1ccccc1CN1C(=O)C(C)Sc2ccc(-c3ccco3)cc21 (configuration not stated) | 10.3 | 43.2* | . | 30.7 | 49.9*
CCc1cc2c(=O)c(-c3cnn(-c4ccccc4)c3)c(C)oc2cc1OCC(=O)Nc1ccc(F)c(F)c1 | 1.2 | 32.5* | 4.0 | 2.7 | 6.6
Cc1ccc(-c2cc(C(F)F)n3ncc(C(=O)Nc4c(C)nn(Cc5c(Cl)cccc5Cl)c4C)c3n2)cc1 | 14.6 | 32.4* | 1.8 | 4.6 | -0.5
COc1cccc(-c2nnc(SCC(=O)Nc3ccc(OCc4ccccc4)cc3)n2Cc2ccco2)c1 | . | . | . | 9.7 | .
Cc1ccc(Cc2cnc(NC(=O)/C(C#N)=C/c3ccc(-c4ccc([N+](=O)[O-])cc4)o3)s2)cc1 | -10.4 | 47.7* | -4.1 | 1.3 | 4.1
COc1ccc(C)cc1S(=O)(=O)Nc1cccc(-c2ccc(N3CCCCCC3)nn2)c1 | 31.3 | 30.8* | 0.1 | 10.2 | 27.5
Nc1c(S(=O)(=O)c2ccccc2)c2nc3ccccc3nc2n1/N=C/c1cccc(O)c1 | 25.1 | 46.9* | 25.2* | 13.0 | 17.5
COC(=O)[C@]12C=CCN1[C@@H](c1ccc(Cl)cc1)c1c(c3ccccc3n1S(=O)(=O)c1ccc(C)cc1)C2 | . | . | . | 16.4 | .
CCOc1cc(/C=N/NC(N)=O)ccc1OCC(=O)Nc1ccc(C)c(C)c1 | -0.1 | -1.9 | -2.3 | -2.8 | .
O=C1/C(=C/c2ccc(O)cc2)SC(=S)N1CC1CCCO1 (configuration not stated) | -10.7 | -5.3 | 2.0 | -5.2 | .
C=CCn1c(C)cc(-c2csc(NC(=O)C3CCN(c4ncnc5sc(C)c(C)c45)CC3)n2)c1C | -5.1 | 31.6* | 0.2 | 13.8 | 27.4
CCOC(=O)c1cccc(NC(=O)CN(C)S(=O)(=O)c2ccc(F)cc2)c1 | . | . | . | -1.1 | .
CCOC(=O)c1c(NC(=O)c2ccc(Cl)s2)sc(C)c1C | -1.5 | 2.3 | -1.2 | -0.7 | .
COc1ccc(/C=N/NC(=O)c2cccc([N+](=O)[O-])c2)cc1OC | -4.8 | 1.2 | 1.6 | -2.1 | .
COc1ccc(CN2CN3Cc4ccccc4C3CS2(=O)=O)cc1 (configuration not stated) | . | . | . | 6.1 | .
Cc1ccc(C)c(S(=O)(=O)c2c(N)n(/N=C/c3ccco3)c3nc4ccccc4nc23)c1 | 38.6 | 31.5* | 36.1* | 32.8 | 1.1
COc1ccc(NCC(=O)N/N=C/c2c(C)nn(Cc3ccccc3)c2Cl)cc1 | -6.6 | 6.2 | -4.9 | 7.4 | .
Cc1ccc2[nH]c(=O)c(C3C(C#N)=C(N)Oc4c3ccc3cccnc43)cc2c1 (configuration not stated) | 9.7 | 45.5* | -1.3 | 17.0 | 21.2
COc1ccc([C@@H]2CC=C(C(=O)O)[C@H](c3ccc(F)cc3)N2S(=O)(=O)c2ccc(C)cc2)cc1OC | -9.7 | -2.9 | -0.3 | 26.5 | .
COc1ccc(C(=O)Nc2nc3c(s2)Cc2cc(OC)ccc2-3)cc1 | 0.5 | 38.1* | 10.8* | 18.8 | 8.6
COc1cccc(C=C(C#N)C(=O)c2ccccc2)c1 | 1.2 | 31.7* | . | 5.4 | 17.6
O=C(CCc1nc(-c2ccccc2F)no1)Nc1cccnc1 | -7.5 | 66.3* | -3.4 | -3.4 | -3.7
O=C1Nc2ccccc2C1=Nc1ccc(S(=O)(=O)Nc2nccs2)cc1 | 2.5 | 53.8* | 2.6 | 48.2* | 74.0*
CC(=O)Oc1ccc(/C=C2/SC(=S)N(Cc3ccccc3)C2=O)cc1 | -15.0 | -5.1 | -3.5 | 4.3 | .
COc1cc(NC(=O)c2cc(C(C)C)on2)c(OC)cc1Cl | 15.3 | -9.7 | 2.4 | -0.5 | .
SMILES | FAS TE block | NadD inh | NR3A LBD binder | rCAG binder | NadD conf
COc1ccc(S(=O)(=O)N2CCCc3nc(-c4ccccc4)ccc32)cc1 | . | . | . | 3.5 | .
COc1ccc(OC)c(NC(=O)CN2C(=O)C(=O)N(Cc3ccccc3)C2=O)c1 | -7.0 | -3.6 | 0.2 | 2.7 | .
CCCCn1c(-c2ccc(Cl)c(Cl)c2)nc2cc3[nH]c(=O)c(C(C)C)nc3cc21 | -5.7 | 37.6* | 0.3 | 9.2 | 15.6
Cc1ccc(N2C(=O)CC(N(CCc3ccccc3)C(=S)Nc3ccc(N(C)C)cc3)C2=O)cc1 (configuration not stated) | 10.4 | 37.4* | 5.9 | 17.6 | 35.3*
COC(=O)C[C@H]1CC[C@H]2[C@H](COc3ccc(NC(=O)c4cccs4)cc3C(=O)N2C)O1 | . | . | . | 0.5 | .
CC(C)C[C@@H](CNCC(=O)[C@H](Cc1c[nH]c2ccccc12)NC(=O)c1[nH]cnc1C(=O)N[C@H](CN)CC(C)C)NC(=O)c1nc[nH]c1C(=O)N[C@@H](CC(=O)O)C(=O)O | -11.4 | 31.2* | 3.0 | 27.7 | 45.4
